Measurements: PubChem BioAssay (Tox21)
Results filed as inconclusive are left out. Entries that show only a call come without a potency. Active and inactive are the calls of the source. The call rests on the fitted dose curve; in most records, active means well fitted cell-killing curve with a large enough effect in the repeat runs; inconclusive means weak or mixed curves; inactive means no such curve, though single readings can be large or run the other way.

assay: qHTS assay to identify small molecule agonists of the peroxisome proliferator-activated receptor delta (PPARd) signaling pathway - cell viability counter screen (AID 743211); details: PPARd-bla HEK293H viability, CellTiter-Glo luminescence, 17 h; series mostly up to 62.6 µM; further: nearly all actives have a fitted effect of over 55% in size
Description: U.S. Tox21 Program National Center for Advancing Translational Sciences [NCATS] NIH Chemical Genomics Center [NCGC] U.S. Environmental Protection Agency [EPA] National Institutes of Environmental Health Sciences [NIEHS] National Toxicology Program [NTP] U.S. Food and Drug Administration [FDA] Tox21 Assay Overview: The peroxisome proliferator-activated receptors (PPARs) are lipid-activated transcription factors of the nuclear receptor superfamily with three distinct subtypes namely PPAR alpha, PPAR delta (PPARd) and PPAR gamma. All these subtypes heterodimerizes with Retinoid X receptor (RXR) and have different physiological functions. […] To identify the compounds that activate PPAR-delta signaling, GeneBLAzer PPAR delta UAS-bla HEK293H cell line (Invitrogen, Carlsbad, CA, USA) containing a beta-lactamase reporter gene under the control of an Upstream Activator Sequence (UAS) was used to screen the Tox21 compound library. The cytotoxicity of the Tox21 compound library against the PPARd-bla cell line was tested in parallel by measuring the cell viability using CellTiter-Glo assay (Promega, Madison, WI) in the same wells.
Tox21 Assay Protocol Summary: PPARd-bla cells were dispensed at 3000 cells/6uL/well in 1536-well black wall/clear bottom plates using a Multidrop Combi (Thermo Fisher Scientific, Waltham, MA) dispenser. After the assay plates were incubated at 37 C and 5% CO2 for 5 h, 23 nL of compounds dissolved in DMSO, positive controls or DMSO only was transferred to the assay plate by a Pintool station (Kalypsys, San Diego, CA). The assay plates were incubated at 37C for 17 h. After 1 uL of LiveBLAzerTM B/G FRET substrate was added using a Bioraptr Flying Reagent Dispenser (FRD) workstation (Beckman Coulter, Indianapolis, IN, USA), the plates were incubated at room temperature for 2 h, and fluorescence intensity was measured by an Envision plate reader (PerkinElmer, Shelton, CT). For cell viability readout that measures cytotoxicity, 3 ul/well of CellTiter-Glo reagent was added into the assay plates using a Bioraptr FRD. After 30 min incubation at room temperature, the luminescence intensity in the plates was measured using a ViewLux plate reader (PerkinElmer).

Row | SMILES | Potency
1 | CC1(C)CC(N=C=O)CC(C)(CN=C=O)C1 (stereo not given) | inactive
2 | NCCNCCNCCNCCN | inactive
3 | CCCCCC/C=C/CCCCCCCC(=O)O | inactive
4 | O=S(=O)(O)CCS | inactive
5 | CNC[C@H](O)[C@@H](O)[C@H](O)[C@H](O)CO | inactive
6 | ClC1=C(Cl)C(Cl)(Cl)C(Cl)=C1Cl | inactive
7 | CC1Cc2ccccc2N1NC(=O)c1ccc(Cl)c(S(N)(=O)=O)c1 (stereo not given) | inactive
8 | CN(CCOc1ccc(CC2SC(=O)NC2=O)cc1)c1ccccn1 (stereo not given) | inactive
9 | O=C(O)c1ccc([N+](=O)[O-])cc1 | inactive
10 | NCc1cccc(CN)c1 | inactive
11 | c1ccc2[nH]cnc2c1 | inactive
12 | CCOC(=O)[C@H](CCc1ccccc1)N[C@@H](C)C(=O)N1Cc2ccccc2C[C@H]1C(=O)O | inactive
13 | Oc1ccc2ccccc2c1 | inactive
14 | O=S(=O)(Oc1ccc(Cl)cc1Cl)c1ccccc1 | inactive
15 | O=Nc1ccc(O)cc1 | inactive
16 | COC(=O)c1ccccc1O | inactive
17 | Oc1ccc2ccccc2c1N=Nc1ccccc1 | inactive
18 | O=C(c1ccc(O)cc1)c1ccc(O)cc1O | inactive
19 | CCCCCCCCC | inactive
20 | CCCCOCCO | inactive

Row | SMILES | Potency
21 | C=CC(=O)OCCCCCCCC(C)C | inactive
22 | CC1=C(CC(=O)O)c2cc(F)ccc2/C1=C\c1ccc(S(C)=O)cc1 (stereo not given) | inactive
23 | CC(=O)Nc1ccc(C(=O)O)cc1 | inactive
24 | CC(C)n1c(/C=C/[C@@H](O)C[C@@H](O)CC(=O)O)c(-c2ccc(F)cc2)c2ccccc21 | inactive
25 | CC(C)NCC(O)COc1cccc2ccccc12 (stereo not given) | inactive
26 | O=C1O[C@H](CO)[C@@H](O)[C@H](O)[C@H]1O | inactive
27 | CC(C)Cc1ccccc1 | inactive
28 | C=C(C)C(=O)OCCCCCCCCCCCC | inactive
29 | CCC(=O)O | inactive
30 | OC[C@@H](O)[C@H](O)[C@H](O)[C@@H](O)CO | inactive
31 | Cc1ccc(C(=O)O)o1 | inactive
32 | O=C(c1cc(O)c(O)c(O)c1)c1ccc(O)c(O)c1O | inactive
33 | COCC(=O)O | inactive
34 | Clc1ccc(Cl)c(Cl)c1Cl | inactive
35 | O=c1c(-c2ccc(O)cc2)coc2cc(O)ccc12 | inactive
36 | O=C(O)c1cc(-c2ccccc2)nc2ccccc12 | inactive
37 | CCCCCCCCCCC=CC1CC(=O)OC1=O (stereo not given) | inactive
38 | O=[N+]([O-])c1cccc(Cl)c1 | inactive
39 | CCCCCCOC(C)=O | inactive
40 | COCC(C)O (stereo not given) | inactive
